High-throughput results deposited in PubChem BioAssay by National Center for Advancing Translational Sciences (NCATS).
Most compounds without a hit are left out; they make up all but 5.6% or so of the library.
CtBP-E1A inh: inhibitors of CtBP/E1A interaction | AID 651724 | activity change, % (test concentration not listed) | AlphaScreen GST-E1A/His-CtBP binding, 1536-well; hits give low values | 340,000 compounds, 0.49% hits; in the data active = activity change below about -65%; inconclusive = mostly about -30% to -63%
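In 5 uL wells, 23 nL compound meets equimolar GST-E1A and His-CtBP (5X stock 125 nM each) for 2 h, 37 °C. Beads (5X, 50 ug/mL) then 1 h, 37 °C, dark.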
VP16 counter: counter-screen for ROR gamma inhibitors: Gal4-VP16 reporter. Drosophila S2 Gal4-VP16 UAS-luciferase, luminescence, 20 h. Potency, µM (doses to about 53.6 µM), for inactives: at the top dose activity, negative = inhibition, usual class: inhibitors. 310,000 compounds, 3.5% hits. AID 2546;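 also: Gal4-VP16 expression switched on by copper sulfate through the metallothionein promoter; potency is read from the fitted curve at half-maximal effect; nearly all actives have a fitted effect of over 50% in size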
Six1-Eya2 inh: blocks human Six1 binding to Eya2; AlphaScreen GST-Six1/His-Eya2 binding, biochemical; hits give low values; 360,000 compounds, 0.56% hits; activity change, % (concentration not given with the values); AID 651725; in the data active = activity change below about -65%; inconclusive = mostly about -30% to -63%
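Six1/Eya2 binding was read as AlphaScreen signal after compounds were pinned into GST-Six1 plus His-tagged Eya2 (5X stock 250/500 nM) in pH 8.0 Tris/NaCl/TCEP buffer, beads added, then incubated 1 h, 37 C, dark.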
RORg inh: ROR gamma (mouse) transcription inhibition; P51450; 310,000 compounds, 5.4% hits; Drosophila S2 Gal4-RORgamma UAS-luciferase reporter, 20 h; Potency, µM (doses to about 53.6 µM), for the others: at the highest dose activity change, negative = inhibition, actives largely listed as inhibitors; also: potency is read from the fitted curve at half-maximal effect; nearly all actives have a fitted effect of over 60% in size
Target sequence (P51450 whole entry, looked up, the tested form may be a part): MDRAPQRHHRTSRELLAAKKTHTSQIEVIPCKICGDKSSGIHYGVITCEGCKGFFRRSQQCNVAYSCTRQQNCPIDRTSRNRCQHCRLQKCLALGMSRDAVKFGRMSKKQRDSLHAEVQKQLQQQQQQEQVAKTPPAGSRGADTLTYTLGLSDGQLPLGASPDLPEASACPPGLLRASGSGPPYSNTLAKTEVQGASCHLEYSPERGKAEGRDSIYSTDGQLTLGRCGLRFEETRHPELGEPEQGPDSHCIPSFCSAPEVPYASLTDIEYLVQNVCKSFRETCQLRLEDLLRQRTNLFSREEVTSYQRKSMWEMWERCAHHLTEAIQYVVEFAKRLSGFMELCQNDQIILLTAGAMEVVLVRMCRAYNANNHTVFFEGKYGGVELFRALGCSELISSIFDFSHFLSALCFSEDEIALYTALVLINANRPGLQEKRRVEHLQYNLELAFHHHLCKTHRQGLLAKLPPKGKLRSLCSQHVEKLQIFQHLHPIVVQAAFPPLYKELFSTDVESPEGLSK
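In this cell-based reporter format, copper sulfate (700 uM final) drives Gal4–ROR gamma fusion expression from a metallothionein promoter in Drosophila Schneider cells; compounds preincubated 1 hr, reporter read after 20 hr at ambient temperature.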
PKM2 act: PKM2 (human) enzyme activation; purified PKM2, Kinase-Glo ATP luminescence, activation; response scale: 0% is enzyme alone, no compound; Potency, µM (series often up to 57.5 µM), for the others: at the top dose activation, hits mostly activators; 260,000 compounds, 0.34% hits; also: potency is read from the fitted curve at half-maximal effect; nearly all actives have a fitted effect of over 55% in size
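Kinase-Glo luminescence reports ATP generated from ADP (0.1 mM) and PEP (0.5 mM) by purified hPK-M2 after 1 h at room temperature, pH 7.2 imidazole buffer; intermediate enzyme activity allows detecting inhibitors and activators.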
Active calls of the source: *; ? = inconclusive; / = not tested or not shown; [ ] = remark or other dose. Unless noted, calls follow the shape of the dose curve; as a rule, active = well fitted curve in the direction sought with a large enough effect; inconclusive = small, poorly fitted or top-dose-only effect, or another doubt; inactive = no such curve, though single readings can be large; an effect the other way counts as inactive or inconclusive. % is scaled to controls: 0 for no effect and ±100 for the full control effect.

SMILES | CtBP-E1A inh | VP16 counter | Six1-Eya2 inh | RORg inh | PKM2 act
CCOc1ccccc1N(CC(=O)NCC1CCCO1)C(=O)CCC(=O)Nc1nccs1 (stereo not drawn) | -6 | -5% | 15 | 0% | /
C=CCOc1ccc(CN(C)Cc2nc3cc(C(F)(F)F)ccc3c(=O)[nH]2)cc1 | 6 | ? | 1 | 7.1µM* | 2%
COc1ccc(CN2C[C@@H](CO)O[C@@H](n3cnc4c(NC5CCC5)ncnc43)C2)cc1 | 5 | / | 3 | / | /
O=S(=O)(Nc1c(F)cccc1F)c1ccc(Cl)nc1 | -6 | / | 7 | / | /
CCOc1ccc(NC(=S)NC(=O)C2CCCC2)cc1 | -5 | 6.3µM* | -7 | 1.1µM* | 0%
O=C(CCCSc1ccccc1)Nc1nc(-c2ccccn2)cs1 | -18 | ? | 0 | 10µM* | 8%
CCCCOC(=O)c1ccc(-c2ccc(/C=N/NC(=S)NCC)o2)cc1 | -5 | 2.5µM* | 2 | 0.35µM* | 1%
CCOC(=O)Cc1csc(/N=C/c2c(O)n(-c3ccccc3C(F)(F)F)c(=O)c3ccccc23)n1 | -19 | 4% | 1 | -12% | 6%
CCOC(=O)c1cc(-c2ccccc2)sc1NC(=O)C(C)(C)C | 8 | -7% | 10 | 1% | -6%
Cc1ccc(CNC(=O)c2coc(=O)c3ccccc23)o1 | 1 | -16% | -7 | ? | 13µM*
CCOC(=O)C1=C[C@@H](CC)N(S(=O)(=O)c2ccccc2)[C@H]1c1ccccc1 | 4 | / | 10 | / | /
CC(C)C(NS(=O)(=O)c1cccc2nsnc12)C(=O)Nc1nc2ccc(Cl)cc2s1 (stereo not drawn) | 4 | ? | -18 | 22µM* | 2%
Cc1ccc(C(=O)Cn2c3c(sc2=N)CCCC3)cc1 | / | ? | / | 0.79µM* | /
COc1ccc(C(=O)NC(=S)N2CC(C)OC(C)C2)cc1OC (stereo not drawn) | 0 | ? | 1 | 7.9µM* | -7%
ON/C=N/C(=S)Nc1ncc(C(F)(F)F)cc1Cl | ? | ? | -18 | 1.6µM* | 18%
CN1CCN(C(=O)c2cc(COc3c(F)cccc3F)on2)CC1c1ccccc1 (stereo not drawn) | -12 | 7.1µM* | -10 | 7.1µM* | 18µM*
CCOC(=O)C1=C(COC(=O)c2ccco2)NC(=O)NC1CC (stereo not drawn) | / | / | 0 | / | /
COc1ccc(C2(c3ccc(OC)cc3)NC(=O)N(CC(=O)Nc3ccc(OC)c(OC)c3)C2=O)cc1 | -8 | -18% | -10 | 31% | 10%
COc1ccc2[nH]c3c(NCCC4=CCCCC4)ncnc3c2c1 | 0 | 7.1µM* | -21 | ? | -2%
Cc1cc(-c2ccccc2)c2c(=O)n(-c3ccccc3)[nH]c2n1 | -24 | 17% | -19 | -32% | -6%
O=c1[nH]c(CSc2nnc(COc3ccccc3)n2-c2ccccc2)nc2ccccc12 | -16 | ? | -4 | 13µM* | -10%
O=C(CNc1ccc2c(c1)OCO2)N/N=C\c1cn(Cc2ccc(F)cc2)c2ccccc12 | / | 10µM* | / | ? | 12%
c1cc(-c2cnn3cc(-c4ccc(OCCN5CCCCC5)cc4)cnc23)ccn1 | / | 4% | / | 15% | /
CC(C)CNC(=S)Nc1ccccc1F | 21 | 4.5µM* | 25 | 6.3µM* | -20%
Cc1csc(NC(=O)c2ccc3ccccc3n2)n1 | -22 | 7.1µM* | -1 | 2.5µM* | /
SMILES | CtBP-E1A inh | VP16 counter | Six1-Eya2 inh | RORg inh | PKM2 act
Cn1c(=O)c2cccnc2c(=O)n1C | 1 | / | -1 | / | /
CCOc1ccccc1NC(=S)Nc1ccc(S(N)(=O)=O)cc1 | -2 | -26% | -8 | 11µM* | 7%
O=c1c(-c2cc(F)cc(F)c2)nc2cnc(N3CCOCC3)nc2n1Cc1cccs1 | / | 2% | / | -22% | /
CCOC(=O)Cc1cc(=O)[nH]c(Nc2nc3ccccc3o2)n1 | -13 | 16µM* | -5 | 10µM* | -5%
O=C(O)CSc1cc(C(=O)c2cc(F)ccc2O)cn2c(=O)c3c(-c4ccccc4)csc3nc12 | / | -17% | -23 | 35µM* | 7%
Cc1cc(C)c2c(=O)n(CC(=O)Nc3ccc(Br)c(C)c3)sc2n1 | -7 | ? | -10 | 13µM* | ?
NC(=O)c1ccccc1NC(=O)COC(=O)CSCc1cccc(Cl)c1 | 4 | / | -1 | / | /
CCN(CC)c1ccc(/C=N/NC(=O)c2nnn(-c3nonc3N)c2-c2ccc(C)cc2)cc1 | / | ? | -2 | 13µM* | /
Cc1nn2c(NCc3ccccn3)cc(C(C)(C)C)nc2c1-c1ccccc1 | -24 | 2.2µM* | 6 | 0.25µM* | -4%
Cc1ccc(OCC(=O)NCCNC(=O)c2cccnc2)cc1C | 3 | -12% | -1 | 5% | /
COC(=O)N/N=C/c1cc(N=Nc2ccccc2)ccc1O | -10 | ? | -10 | 1.1µM* | -13%
CCCn1c(C)nc2cc(Cl)c(N3CCN(c4nc(-c5ccc(C)cc5)cs4)CC3)cc21 | -5 | ? | -10 | 4.5µM* | 0%
Cc1noc(C)c1NC(=O)N(C)C[C@H]1Oc2ccc(NC(=O)Nc3ccc4c(c3)OCO4)cc2C(=O)N([C@H](C)CO)C[C@@H]1C | 65 | / | -4 | / | /
CCN(CC)CCN(C)Cc1nc(C(c2ccccc2)c2ccccc2)no1 | -4 | 1% | 3 | -18% | 3%
COc1ccc(OCc2ccc(/C=N\NC(=O)c3sccc3C)o2)cc1 | ? | ? | -18 | 11µM* | /
CCCN(CC(=O)Nc1ccccc1OC)C(=O)c1ccc(=O)[nH]c1 | 10 | 0% | 5 | 1% | /
O=C(NCc1ccccc1)C1CCCN1S(=O)(=O)c1ccc(F)cc1 (stereo not drawn) | -81* | -17% | 0 | -8% | -8%[11.5 µM]
Cc1cc(C)c(NC(=S)NC(NC(=O)c2ccccc2)C(Cl)(Cl)Cl)c(C)c1 (stereo not drawn) | -4 | ? | -4 | 20µM* | -3%
COc1ccc(-c2noc(CN3CCN(C(=O)c4cccs4)CC3)n2)c(OC)c1OC | -7 | 2% | -6 | -15% | /
COc1ccc(/C=C/C(=O)NC(=S)NNC(=O)c2c(-c3ccccc3)noc2C)cc1 | -10 | 5µM* | -14 | 3.2µM* | 8%
Cc1cc(C(=O)N/N=C/c2ccc(-c3cccc(Br)c3)o2)n[nH]1 | / | -19% | -7 | ? | 0%
O=[N+]([O-])c1ccc(Sc2ncccn2)c([N+](=O)[O-])c1 | -7 | ? | -11 | 7.9µM* | -1%
COc1ccc(NC(=S)NC2CCN(Cc3ccccc3)CC2)cc1OC | -29 | 1% | -4 | -26% | -5%
COCc1[nH]nc2c1C(c1c(F)cccc1Cl)C(C#N)=C(N)O2 (stereo not drawn) | -3 | 18µM* | 9 | ? | 21%
Cc1ccc(NC(=S)NC(=O)C2CCCC2)c(Br)c1 | -3 | / | 0 | / | /
COc1cccc(/C=N/NC(=O)c2ccncc2)c1OC(=O)c1ccc(Br)cc1 | -81* | 11µM* | ? | 5µM* | /
Cc1c(NC(=O)c2ccc(CC(C)C)o2)c(=O)n(-c2ccccc2)n1C | 8 | 2% | -3 | 21% | /
COc1cccc(/C=N/Nc2nc3ccccc3n3cnnc23)c1O | -93* | ? | -87* | ? | -9%
